Experimental data taken from PubChem BioAssay (NCATS).
Inconclusive results are not listed. Activity calls are given as the source filed them. Unless noted, calls follow the shape of the dose curve; as a rule, active = well fitted curve in the direction sought with a large enough effect; inconclusive = small, poorly fitted or top-dose-only effect, or another doubt; inactive = no such curve, though single readings can be large; an effect the other way counts as inactive or inconclusive.

What was measured:
[1] = S16 Schwann cell PMP22 intronic element beta-lactamase assay (AID 624044; calls by dose curve;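 also: 0% = DMSO and -100% = potassium clavulanate positive control; nearly all actives have a fitted effect of over 15% in size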); details: S16 rat Schwann cells, PMP22 element beta-lactamase FRET, 24 h; ratio activity, negative = inhibition: at 38.3 µM (top of the series) unless noted
Procedure, shortened: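 Beta-lactamase reporter under a PMP22 intronic regulatory element in stable S16 rat Schwann cells; 24 h compound exposure. 460 nm blue signal normalized between DMSO (0%) and potassium clavulanate, with 535 nm FRET tracking viability; curves classed by r2 and response.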

CP215 = assay: qHTS profiling for inhibitors of Plasmodium falciparum proliferation (AID 504749); also: nearly all actives have a fitted effect of over 60% in size; also: potency is read from the fitted curve at half-maximal effect;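 as to activity, negative = inhibition: 0% = DMSO vehicle and full inhibition = artemisinin control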; details: P. falciparum in erythrocytes, SYBR Green DNA, 72 h; series mostly up to 28.7 µM
Procedure, shortened: (§1)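 SYBR Green fluorescence (ex 485 nm, em 535 nm) reports parasite DNA after 72 h compound exposure of infected red cells at 0.3% parasitemia, 2.5% hematocrit; signal normalized to 0.29 uM artemisinin and vehicle wells.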

CP237 = assay: as above; details: P. falciparum in erythrocytes, SYBR Green DNA, 72 h; series mostly up to 28.7 µM
Procedure, shortened: as §1

CP268 = assay: as above; details: P. falciparum in erythrocytes, SYBR Green DNA, 72 h; series mostly up to 28.7 µM
Procedure, shortened: as §1

CP325 = assay: as above; details: P. falciparum in erythrocytes, SYBR Green DNA, 72 h; series mostly up to 28.7 µM
Procedure, shortened: as §1

DIV14 = assay: as above; details: P. falciparum in erythrocytes, SYBR Green DNA, 72 h; series mostly up to 28.7 µM
Procedure, shortened: as §1

DIV17 = assay: as above; details: P. falciparum in erythrocytes, SYBR Green DNA, 72 h; series mostly up to 28.7 µM
Procedure, shortened: as §1

ICS = assay: as above; details: P. falciparum in erythrocytes, SYBR Green DNA, 72 h; series mostly up to 28.7 µM
Procedure, shortened: as §1

JCK = assay: as above; details: P. falciparum in erythrocytes, SYBR Green DNA, 72 h; series mostly up to 28.7 µM
Procedure, shortened: as §1

PC15 = assay: as above; details: P. falciparum in erythrocytes, SYBR Green DNA, 72 h; series mostly up to 28.7 µM
Procedure, shortened: as §1

PC26 = assay: as above; details: P. falciparum in erythrocytes, SYBR Green DNA, 72 h; series mostly up to 28.7 µM
Procedure, shortened: as §1

W2 = assay: as above; details: P. falciparum in erythrocytes, SYBR Green DNA, 72 h; series mostly up to 12.8 µM
Procedure, shortened: as §1

AS120 = assay: as above; details: P. falciparum in erythrocytes, SYBR Green DNA, 72 h; series mostly up to 28.7 µM
Procedure, shortened: as §1

CP265 = assay: as above; details: P. falciparum in erythrocytes, SYBR Green DNA, 72 h; series mostly up to 12.8 µM
Procedure, shortened: as §1

P93_24 = assay: as above; details: P. falciparum in erythrocytes, SYBR Green DNA, 72 h; series mostly up to 28.7 µM
Procedure, shortened: as §1

PAD = assay: as above; details: P. falciparum in erythrocytes, SYBR Green DNA, 72 h; series mostly up to 28.7 µM
Procedure, shortened: as §1

SC27B = assay: as above; details: P. falciparum in erythrocytes, SYBR Green DNA, 72 h; series mostly up to 28.7 µM
Procedure, shortened: as §1

TAB113 = assay: as above; details: P. falciparum in erythrocytes, SYBR Green DNA, 72 h; series mostly up to 28.7 µM
Procedure, shortened: as §1

[2] = biological target: DNA dC->dU-editing enzyme APOBEC-3G (Homo sapiens) (UniProt Q9HC16); assay: qHTS for inhibitors of Vif-A3G interactions: Validation (AID 588379); also: 0% is about no effect
Sequence of DNA dC->dU-editing enzyme APOBEC-3G (Homo sapiens) (Q9HC16 whole entry, looked up): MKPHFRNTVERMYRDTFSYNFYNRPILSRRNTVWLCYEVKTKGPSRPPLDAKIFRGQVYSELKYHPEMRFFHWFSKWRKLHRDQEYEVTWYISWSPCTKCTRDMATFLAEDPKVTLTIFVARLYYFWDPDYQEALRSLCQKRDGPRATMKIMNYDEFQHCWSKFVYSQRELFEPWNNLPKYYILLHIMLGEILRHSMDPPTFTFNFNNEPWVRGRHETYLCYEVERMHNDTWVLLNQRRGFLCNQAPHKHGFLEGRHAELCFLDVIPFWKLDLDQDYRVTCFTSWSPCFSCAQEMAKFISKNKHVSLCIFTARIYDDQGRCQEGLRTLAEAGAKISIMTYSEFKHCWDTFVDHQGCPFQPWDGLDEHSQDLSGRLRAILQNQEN
Procedure, shortened: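 Yellow fluorescence (Ex 488, Em 500-530) of Vif-coexpressing HeLa A3G-eYFP cells, scanned by Acumen cytometer, reports blocked A3G degradation. Cells plated at 700/well overnight at 37 deg C before compound addition, then a further overnight compound incubation at 37 deg C.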

[3] = qHTS assay for cell viability of HEK293 cells (AID 743288); details: ATP luminescence (CellTiter-Glo), 18 h; max response: active compounds read low; also: nearly all actives have a fitted effect of over 50% in size; also: potency is read from the fitted curve at half-maximal effect; as to max response: % is scaled to controls: 0 for no effect and ±100 for the full control effect
Procedure, shortened: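 ATP luminescence (CellTiter-Glo) reports metabolically competent cell number after parental HEK293 cells, 2,000/well, were treated with DMSO-dissolved compounds for 18 h at 37 C; reagent incubation 30 min, room temperature.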

CC1=C2[C@@H]3OC(=O)[C@@H](C)[C@@H]3CC[C@]2(C)C=CC1=O
inactive: Potency [1] | Potency (CP215) | Potency (CP237) | Potency (CP268) | Potency (CP325) | Potency (DIV14) | Potency (DIV17) | Potency (ICS) | Potency (JCK) | Potency (PC15) | Potency (PC26) | Potency (W2)

CC(C)N(CC[C@@](C(N)=O)(c1ccccc1)c1ccccn1)C(C)C
inactive: Potency [1] | Potency (AS120) | Potency (CP215) | Potency (CP237) | Potency (CP265) | Potency (CP268) | Potency (CP325) | Potency (DIV14) | Potency (DIV17) | Potency (ICS) | Potency (JCK) | Potency (P93_24) | Potency (PAD) | Potency (PC15) | Potency (PC26) | Potency (SC27B) | Potency (TAB113)

COc1cc2c(cc1OC)[C@@]13CCN4CC5=CCOC6CC(=O)N2C1[C@H]6[C@@H]5C[C@@H]43 (some centres undefined)
inactive: Potency [1] | Potency (AS120) | Potency (CP215) | Potency (CP237) | Potency (CP265) | Potency (CP268) | Potency (CP325) | Potency (DIV14) | Potency (DIV17) | Potency (ICS) | Potency (JCK) | Potency (P93_24) | Potency (PAD) | Potency (PC15) | Potency (PC26) | Potency (SC27B) | Potency (TAB113) | Potency (W2)

CNC[C@H](O)c1ccc(O)cc1
inactive: Potency [1] | Potency (AS120) | Potency (CP215) | Potency (CP237) | Potency (CP265) | Potency (CP268) | Potency (CP325) | Potency (DIV14) | Potency (DIV17) | Potency (ICS) | Potency (JCK) | Potency (P93_24) | Potency (PAD) | Potency (PC15) | Potency (PC26) | Potency (SC27B) | Potency (TAB113) | Potency (W2)

CCC(C)C1O[C@]2(C=CC1C)CC1CC(C/C=C(\C)[C@H](OC3CC(OC)C(O[C@H]4CC(OC)[C@@H](O)C(C)O4)C(C)O3)[C@@H](C)/C=C/C=C3\COC4C(O)C(C)=C[C@H](C(=O)O1)[C@@]34O)O2 (some centres undefined)
active: Potency (AS120) 10 µM | Potency (CP215) 13.5 µM | Potency (CP265) 8.91 µM | Potency (DIV14) 12 µM | Potency (DIV17) 12 µM | Potency (ICS) 7.08 µM | Potency (PC26) 7.57 µM | Potency (SC27B) 11.2 µM | Potency (W2) 4.78 µM
inactive: Potency [1]

CC(=O)O[C@H]1CC[C@@]2(C)C(=CC[C@@H]3[C@H]2CC[C@]2(C)C(=O)CC[C@H]32)C1
inactive: Potency [1] | Potency (AS120) | Potency (CP215) | Potency (CP237) | Potency (CP265) | Potency (CP268) | Potency (CP325) | Potency (DIV14) | Potency (DIV17) | Potency (ICS) | Potency (JCK) | Potency (P93_24) | Potency (PAD) | Potency (PC15) | Potency (PC26) | Potency (SC27B) | Potency (TAB113) | Potency (W2)

O=C1C=C2C=CC3C[C@@]2(O1)C1CCCCN31 (some centres undefined)
active: Potency (AS120) 10 µM | Potency (CP215) 10.7 µM | Potency (CP237) 5.01 µM | Potency (DIV17) 15.1 µM | Potency (ICS) 7.94 µM | Potency (P93_24) 12.6 µM | Potency (PAD) 12.6 µM | Potency (TAB113) 14.1 µM | Potency (W2) 7.57 µM
inactive: Potency (DIV14)

c1cncc([C@H]2CCCCN2)c1
inactive: outcome [2]

CN[C@@H](C)[C@H]1CC[C@@H](N)[C@@H](O[C@@H]2[C@@H](O)[C@@H](O[C@H]3OC[C@@](C)(O)[C@@H](NC)[C@@H]3O)[C@H](N)C[C@@H]2N)O1 (tested in a mixture with another compound)
inactive: Potency [1] | Potency (AS120) | Potency (CP237) | Potency (CP265) | Potency (CP268) | Potency (CP325) | Potency (DIV14) | Potency (DIV17) | Potency (ICS) | Potency (JCK) | Potency (P93_24) | Potency (PAD) | Potency (PC15) | Potency (PC26) | Potency (SC27B) | Potency (TAB113) | Potency (W2)

CCCCCCCCCc1ccc(O)cc1
inactive: max response [3] -7.88%

O=c1ccc2cc(O[C@H]3O[C@@H](CO)[C@@H](O)[C@@H](O)[C@@H]3O)c(O)cc2o1
inactive: Potency (AS120) | Potency (CP215) | Potency (CP237) | Potency (CP265) | Potency (CP268) | Potency (CP325) | Potency (DIV14) | Potency (ICS) | Potency (JCK) | Potency (P93_24) | Potency (PAD) | Potency (PC15) | Potency (PC26) | Potency (SC27B) | Potency (TAB113) | Potency (W2)

O=C1C(Cl)=C(Cl)C(=O)C(Cl)=C1Cl
active: Potency [3] 39.8 µM
